Screening results: PubChem, several laboratories
PABP1 MLLE inh = inhibitors of PABP1 MLLE–PAM2 peptide binding, primary screen, biochemical, fluorescence polarization, FITC-PAM2, GST-MLLE; inhibition, % at 20 µM; 360,000 compounds, 0.36% hits; AID 588489, 2011; in the data active = inhibition above about 35%, passing the limit was not always enough
Target sequence (P11940 whole entry, looked up): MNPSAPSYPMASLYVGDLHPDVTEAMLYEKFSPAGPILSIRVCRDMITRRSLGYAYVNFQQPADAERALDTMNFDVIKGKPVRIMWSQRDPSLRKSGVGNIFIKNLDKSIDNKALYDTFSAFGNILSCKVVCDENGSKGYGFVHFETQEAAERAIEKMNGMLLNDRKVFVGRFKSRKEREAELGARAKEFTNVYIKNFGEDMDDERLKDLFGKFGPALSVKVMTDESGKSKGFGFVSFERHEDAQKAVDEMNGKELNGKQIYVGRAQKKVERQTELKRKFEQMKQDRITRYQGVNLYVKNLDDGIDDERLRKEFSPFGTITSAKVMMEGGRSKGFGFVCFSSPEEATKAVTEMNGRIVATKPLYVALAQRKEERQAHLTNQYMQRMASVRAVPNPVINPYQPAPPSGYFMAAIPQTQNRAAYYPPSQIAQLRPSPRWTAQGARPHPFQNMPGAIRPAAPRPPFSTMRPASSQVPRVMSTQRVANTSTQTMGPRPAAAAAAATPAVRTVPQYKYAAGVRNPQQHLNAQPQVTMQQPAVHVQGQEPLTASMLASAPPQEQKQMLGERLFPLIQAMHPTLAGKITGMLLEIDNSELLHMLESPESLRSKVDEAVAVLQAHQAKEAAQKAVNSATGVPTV
ABCB6 inh 2 = ABCB6 transporter inhibitors, primary screen, K562-ABCB6 cells, flow cytometry, MLPCN library; fluorescence ratio to DMSO, % at 10 µM; 360,000 compounds, 0.19% hits; K562-ABCB6 porphyrin accumulation, 1 h; active compounds read low; ATP-binding cassette sub-family B member 6 (Homo sapiens), Q9NP58;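 active = fluorescence ratio to DMSO below 75%, the collection mean minus 3 SD; inconclusive = too few cells collected in the well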;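 also: signal is porphyrin accumulated inside mitochondria; lower ratio means ABCB6 inhibition with less porphyrin fluorescence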
AI-2 QS modul = Vibrio harveyi AI-2 quorum sensing modulators, primary screen, JMH597 strain, luminescence/OD600 ratio; Vibrio harveyi JMH597 AI-2 luminescence/OD600 ratio, 9 h; active compounds read low; strain lacks LuxN and CqsS sensors; 0 = neutral-control median; activity change, % at 7.5 µM; 300,000 compounds, 0.4% hits; AID 2094, 2009; in the data active = activity change below about -75%, passing the limit was not always enough; inconclusive = no clear call, values can overlap the other calls;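 also: luminescence divided by OD600 gain over 9 h not by final OD600 alone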
PABP FP inh = PABP poly(A) RNA binding inhibitors, primary screen, biochemical, fluorescence polarization, uHTS; Polyadenylate-binding protein 1 (Homo sapiens), P11940; calls only at 35 µM; 290,000 compounds, 1% hits;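 also: calls also rest on retests at 20 µM and on dose response follow-up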
PHOSPHO1 inh = PubChem AID 1565 | recombinant PHOSPHO1, absorbance phosphatase assay | Phosphoethanolamine/phosphocholine phosphatase (Homo sapiens), Q8TCT1 | 290,000 compounds, 1.1% hits | inhibition, % at 13.3 µM; in the data active = inhibition above about 60%
eIF4H inh = human eIF4H binding inhibitors, primary screen, translation initiation inhibitor project, biochemical, uHTS, fluorescence polarization | eIF4H fluorescence polarization binding assay | Eukaryotic translation initiation factor 4H (Homo sapiens), Q15056 | 290,000 compounds, 0.94% hits | inhibition, % at 35 µM;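 also: calls also rest on retests at 20 µM and on dose response follow-up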
Large screens that a line does not name were inactive. Compounds with a hit are over-represented: about 2.6% of the library has one in this group of screens. Unless noted, no rule for the calls is given here.

COCCn1c(=S)[nH]c2ccc(N(C)C)cc2c1=O	PHOSPHO1 inh 98.0
Cc1ccc(Nc2nc(/N=C/NO)n[nH]2)cc1C	PHOSPHO1 inh 65
Cc1cccc(CN2CCN([C@H]3CS(=O)(=O)N[C@@H]3COCc3ccccc3)CC2)c1	none (no result: AI-2 QS modul, PABP FP inh, PHOSPHO1 inh, eIF4H inh)
O=C(NC(c1ccc(F)cc1)c1ccc2ccccc2n1)C1CCN(Cc2cccc(C(F)(F)F)c2)CC1 (stereo not given)	none (no result: AI-2 QS modul, PABP FP inh, PHOSPHO1 inh, eIF4H inh)
Cc1snc(SCC(=O)c2ccc([N+](=O)[O-])cc2)c1C#N	PHOSPHO1 inh 72 (no result: AI-2 QS modul)
O=C1c2ccccc2COc2ccc(O)cc21	eIF4H inh 51.4
CCCC(c1nnnn1Cc1ccc(OC)cc1)N1CCC(C(N)=O)CC1 (stereo not given)	none
C=CCn1c(O)c(N=NC(=O)OCC)c2ccccc21	eIF4H inh active
Cc1ccc(C(=O)Nc2nnc(COCCO)s2)cc1	none (no result: AI-2 QS modul, PABP FP inh, PHOSPHO1 inh, eIF4H inh)
COc1ccc(C(=O)Nc2ccc(C(=O)N3CCCCC3C)cc2)c(OC)c1OC (stereo not given)	PHOSPHO1 inh 75.4
N#C/C(=N\Nc1ccc(S(=O)(=O)N2CCCCCC2)cc1)C(N)=S	PABP1 MLLE inh 42
CCn1c(=O)c(C(C)=O)nc2ccccc21	none
O=c1oc2ccccc2c(Nc2cccc(O)c2)c1[N+](=O)[O-]	PABP FP inh active, eIF4H inh 84
COc1ccc(Cn2nnnc2C(CC(C)C)N2CCC(C(N)=O)CC2)cc1 (stereo not given)	PHOSPHO1 inh 65.6
CC1CCC/C(=C\Nc2ccc3c(c2)OCO3)C1=O (stereo not given)	PHOSPHO1 inh 81
Nc1ccc(Nc2nc(-c3ccncc3)cs2)cc1	PHOSPHO1 inh 81
COC(=O)C1=C(C)NC(=O)C1(NS(=O)(=O)c1ccc(C)cc1)C(F)(F)F (stereo not given)	PABP FP inh active
Cn1cccc1CC(=O)N/N=C/c1cccc2ccccc12	none
Cc1cc2nc(-c3ccccc3)c(CC(C)(C)C)n2c(C)c1Br	none (no result: AI-2 QS modul, PABP FP inh, PHOSPHO1 inh, eIF4H inh)
COc1cccc(/C=C2/CN(C)CC3=C2OC(N)=C(C#N)C3c2cccc(OC)c2)c1 (stereo not given)	PABP FP inh active, eIF4H inh 75
COC(=O)c1sccc1S(=O)(=O)Nc1ccc(C(O)(C(F)(F)F)C(F)(F)F)cc1	none (no result: AI-2 QS modul, PABP FP inh, PHOSPHO1 inh, eIF4H inh)
CCc1nc2ccc(C(=O)NCCC(C)C)cn2c1N(CC)CCOC	none (no result: AI-2 QS modul, PABP FP inh, PHOSPHO1 inh, eIF4H inh)
COc1ccc(-c2nc3ccc(C)cn3c2CC(C)(C)C)cc1OC	none (no result: AI-2 QS modul, PABP FP inh, PHOSPHO1 inh, eIF4H inh)
CN1CCc2cccc3c2[C@@H]1Cc1ccc(O)c(O)c1-3	PABP1 MLLE inh 45.7
N#Cc1ccc(-c2nc3ccc(Br)cc3c(=O)n2O)cc1	AI-2 QS modul -111 (no result: PHOSPHO1 inh)
C[C@H](CO)N1C[C@H](C)[C@H](CN(C)Cc2cccc(C(F)(F)F)c2)OCc2ccccc2-c2c(n(C)c3ccccc23)C1=O	none (no result: AI-2 QS modul, PABP FP inh, PHOSPHO1 inh, eIF4H inh)
O=C1ON=C(c2ccccc2)/C1=C/c1ccc(O)c(O)c1	PABP FP inh active
Cc1nc(S/C(=C\c2ccc(-c3ccc(C(=O)O)c(Cl)c3)o2)C(=O)O)n[nH]1	PABP FP inh active, eIF4H inh 75
COc1ccc(NC(=O)CSc2nnc(-c3ccccc3C)n2N)cc1OC	none
N#CC1=C2SCN(Cc3ccco3)CN2C(=O)CC1c1cccc2ccccc12 (stereo not given)	none
CC1(C)CC2=C(CO1)C(=S)NC(c1ccccc1)N2CC1CCCO1 (stereo not given)	PABP1 MLLE inh 42
Cc1csc(SCC(=O)c2cc(C)n(Cc3cccs3)c2C)n1	PHOSPHO1 inh 91.1
O=C1OCCN1CCNCc1cn(-c2ccc(F)cc2)nc1-c1ccccc1Cl	PHOSPHO1 inh 60.1
O=C(COC(=O)Cc1ccccc1F)Nc1ccc(SC(F)F)cc1	none
Oc1c(C(c2ccc(Cl)cc2)N2CCCC2)cc(Cl)c2cccnc12 (stereo not given)	AI-2 QS modul -121
C[C@H](O)[C@@H]1CN2CCc3c([nH]c4ccccc34)[C@@H]2C[C@@H]1N(C)C(=O)OCc1ccccc1	none (no result: AI-2 QS modul, PABP FP inh, PHOSPHO1 inh, eIF4H inh)
S=C(NCc1ccco1)Nc1ccc(Cl)c(Cl)c1	PHOSPHO1 inh 72.0
NC(=S)n1[nH]c(-c2ccc([N+](=O)[O-])cc2)c(N=Nc2cccc([N+](=O)[O-])c2)c1=O	PABP1 MLLE inh 42 (no result: PABP FP inh, eIF4H inh)
COc1cc(/C=C2\SC(=S)N(NC(=O)c3cccnc3)C2=O)ccc1O	none
CC(C)Cc1nnc(NC(=O)Cc2cccs2)s1	PABP FP inh active, eIF4H inh 74
COc1cccc(CC2CC(=O)N(CCc3ccc4c(c3)OCO4)C2=O)c1 (stereo not given)	none
CNc1ccc(Br)cc(C(=O)/C=C/c2ccc3c(c2)OCO3)c1=O	PABP FP inh active, eIF4H inh 92
COC/C=C/C1=CC2=CC(=O)C(C)(OC(=O)C3CCCC3)C(=O)C2=CO1 (stereo not given)	PABP FP inh active, eIF4H inh 62
Cn1cnnc1Sc1nc2ccccc2nc1NS(=O)(=O)c1ccccc1	PABP FP inh inconclusive, PHOSPHO1 inh 62.2, eIF4H inh inconclusive
Cc1ccc(C)c(NS(=O)(=O)c2ccc(-c3ccc(=O)[nH]n3)o2)c1	PHOSPHO1 inh 64.9
CCn1c(SCC(=O)c2cccs2)nnc1-c1cccs1	PHOSPHO1 inh 70
COc1cccc(CN2C(=O)c3cccc(N)c3C2=O)c1	PABP FP inh active, eIF4H inh 88
C=CCn1c(SCC)nc2sc3c(c2c1=O)CCc1ccccc1-3	none
Cc1cccc2c(N=Nc3ccccc3)c(O)[nH]c12	PABP FP inh active, eIF4H inh 95.1
CC(=O)N(C)C[C@H]1Oc2ncc(Br)cc2C(=O)N([C@H](C)CO)C[C@@H]1C	none (no result: AI-2 QS modul, PABP FP inh, PHOSPHO1 inh, eIF4H inh)
Clc1ccc(Nc2nc(-c3ccncc3)cs2)cc1	none (no result: PABP FP inh, PHOSPHO1 inh, eIF4H inh)
O=C(COc1ccc(Br)cc1)NNC(=S)NC(=O)c1ccccc1[N+](=O)[O-]	none
Clc1cccc(CNc2ccn3nc(-c4cccc(OCc5ccccc5)c4)cc3n2)c1	none (no result: AI-2 QS modul, PABP FP inh, PHOSPHO1 inh, eIF4H inh)
C=CCn1c(SCc2cc(=O)n3ccsc3n2)nnc1C1CCCCC1	PABP FP inh active, eIF4H inh 73
S=C(NCc1ccco1)Nc1cccc(Cl)c1	none
Cc1n[nH]c(=O)c2c(NC(=O)CSc3c(Cl)cccc3Cl)oc(C)c12	PABP1 MLLE inh 43 (no result: PABP FP inh, PHOSPHO1 inh, eIF4H inh)
Cc1cc2nc(-c3ccc(Cl)cc3)c(CC3CCCCC3)n2c(C)c1Br	none (no result: PABP1 MLLE inh, AI-2 QS modul, PABP FP inh, PHOSPHO1 inh, eIF4H inh)
COCCn1c(C)cc(C(=O)CSc2nc3ccccc3c(=O)[nH]2)c1C	none
CN1CCN(C(c2ccccn2)c2cc(Cl)c3cccnc3c2O)CC1 (stereo not given)	PABP1 MLLE inh 43
